Several values for one entry are separate records, joined by “and”; a condition that tells them apart may be missing. Equal values may be shown once. Results filed as inconclusive are left out. Activity calls are given as the source filed them. Unless noted, calls follow the shape of the dose curve; as a rule, active = well fitted curve in the direction sought with a large enough effect in the repeat runs; inconclusive = weak or mixed curves; inactive = no such curve, though single readings can be large; an effect the other way counts as inactive or inconclusive.
What was measured:
[1] = qHTS assay to identify small molecule agonists of the RXR signaling pathway - cell viability counter screen (AID 1159529); also: nearly all actives have a fitted effect of over 50% in size; also: potency is read from the fitted curve at half-maximal effect
In short: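 In this parallel viability measure, GeneBLAzer RXR-alpha HEK 293T cells (2% charcoal-stripped FBS) were given a 5 hr preincubation, treated with compounds 16 hr at 37 C, and read by CellTiter-Glo luminescence.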

[2] = qHTS assay to identify small molecule antagonists of the retinoid acid receptor (RAR) signaling pathway - cell viability counter screen (AID 1159551); also: nearly all actives have a fitted effect of over 35% in size; also: potency is read from the fitted curve at half-maximal effect
In short: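 Luminescent ATP quantitation (CellTiter-Glo) gave cell viability in C3RL4 cells exposed to test chemicals for 6 h at 37 C alongside 1 uM final retinol.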

[3] = qHTS assay to identify small molecule antagonists of the estrogen related receptor (ERR) signaling pathway from Tox21 library - cell viability counter screen (AID 1224834); also: nearly all actives have a fitted effect of over 30% in size; also: potency is read from the fitted curve at half-maximal effect
In short: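 Fluorescence from CellTiter-Fluor gives the viability read-out, taken 30 min after reagent addition. Before that, ERR cells seeded 6 h earlier were incubated with compounds for 17.5 h at 37 C.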

[4] = qHTS assay to identify small molecule agonists of the constitutive androstane receptor (CAR) signaling pathway - cell viability counter screen (AID 1224836); also: nearly all actives have a fitted effect of over 45% in size; also: potency is read from the fitted curve at half-maximal effect
In short: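 Using CellTiter-Fluor, viability of HepG2 cells harbouring hCAR and CYP2B6-2.2kb was measured following 23 h incubation with a 15-concentration compound series plus PK11195 (0.75 uM final).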

[5] = qHTS assay to identify small molecule antagonists of the constitutive androstane receptor (CAR) signaling pathway - cell viability counter screen (AID 1224837); also: nearly all actives have a fitted effect of over 45% in size; also: potency is read from the fitted curve at half-maximal effect
In short: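 HepG2-CYP2B6-hCAR cells, 2500/well, 4 hr pre-incubation; compound titration, 15 conc.; CITCO 50 nM final; 23 hr, 37 C/5% CO2; CellTiter-Fluor, fluorescence intensity.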

[6] = qHTS assay to identify small molecule antagonists of the estrogen related receptor signaling pathway with the pleiotropic PPARgamma coactivator (PGC) from Tox21 10K library - cell viability counter screen (AID 1224840; active = well fitted cell-killing curve with a large enough effect in the repeat runs, not every such curve was filed as active; also: nearly all actives have a fitted effect of over 40% in size; also: potency is read from the fitted curve at half-maximal effect)
In short: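 PGC/ERR cells, 2,000/well; 6 h pre-incubation 37 C/5% CO2; cpd in DMSO via pin tool; 17.5 h 37 C; CellTiter-Fluor, 30 min; fluorescence.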

[7] = molecular target: Luciferin 4-monooxygenase (Photinus pyralis) (UniProt P08659); assay: qHTS assay to identify small molecule inhibitors of firefly luciferase (AID 1224835); also: nearly all actives have a fitted effect of over 25% in size; also: potency is read from the fitted curve at half-maximal effect
Chain of Luciferin 4-monooxygenase (Photinus pyralis) (P08659 whole entry, looked up): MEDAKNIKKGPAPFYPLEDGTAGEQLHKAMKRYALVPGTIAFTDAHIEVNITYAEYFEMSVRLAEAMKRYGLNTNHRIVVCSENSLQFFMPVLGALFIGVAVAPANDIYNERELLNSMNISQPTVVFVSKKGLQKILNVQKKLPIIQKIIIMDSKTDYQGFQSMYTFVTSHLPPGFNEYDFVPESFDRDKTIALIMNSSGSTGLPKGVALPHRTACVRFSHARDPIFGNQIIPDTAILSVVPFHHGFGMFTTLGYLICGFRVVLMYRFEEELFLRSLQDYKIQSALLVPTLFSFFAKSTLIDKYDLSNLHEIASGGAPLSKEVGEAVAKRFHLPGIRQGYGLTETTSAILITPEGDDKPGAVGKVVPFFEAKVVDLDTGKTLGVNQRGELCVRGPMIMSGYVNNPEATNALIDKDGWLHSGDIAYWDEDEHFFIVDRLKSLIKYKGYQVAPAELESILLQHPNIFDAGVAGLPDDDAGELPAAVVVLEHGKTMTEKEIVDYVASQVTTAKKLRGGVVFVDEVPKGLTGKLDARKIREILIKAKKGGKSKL
In short: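 Biochemical qHTS: compounds run as interplate titrations against purified firefly enzyme, with D-luciferin and ATP each at its KM concentration. Light output recorded by CCD imaging.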

[8] = molecular target: Nuclear receptor subfamily 1 group I member 3 (Homo sapiens) (UniProt Q14994); assay: qHTS assay to identify small molecule antagonists of the constitutive androstane receptor (CAR) signaling pathway (AID 1224838);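 also: HepG2 cells stably expressing hCAR with CYP2B6 luciferase reporter stimulated by CITCO; nearly all actives have a fitted effect of over 40% in size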; also: potency is read from the fitted curve at half-maximal effect
Chain of Nuclear receptor subfamily 1 group I member 3 (Homo sapiens) (Q14994 whole entry, looked up): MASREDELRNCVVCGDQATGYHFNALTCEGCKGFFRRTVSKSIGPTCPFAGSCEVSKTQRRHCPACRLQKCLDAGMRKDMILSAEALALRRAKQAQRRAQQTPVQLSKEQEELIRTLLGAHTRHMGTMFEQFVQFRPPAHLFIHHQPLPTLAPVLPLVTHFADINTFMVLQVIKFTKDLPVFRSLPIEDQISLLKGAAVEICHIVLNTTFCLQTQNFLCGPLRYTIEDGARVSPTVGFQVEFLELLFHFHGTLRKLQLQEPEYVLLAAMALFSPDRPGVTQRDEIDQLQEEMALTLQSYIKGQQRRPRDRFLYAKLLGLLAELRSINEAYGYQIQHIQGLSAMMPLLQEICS
In short: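 HepG2-CYP2B6-hCAR cells; 4 h pre-incubation; cpd (15 conc) + CITCO 50 nM final; 24 h, 37 C/5% CO2; ONE-Glo, luminescence.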

[9] = molecular target: Nuclear receptor subfamily 1 group I member 3 (Homo sapiens) (UniProt Q14994); assay: qHTS assay to identify small molecule agonists of the constitutive androstane receptor (CAR) signaling pathway (AID 1224839); also: nearly all actives have a fitted effect of over 15% in size; also: potency is read from the fitted curve at half-maximal effect
In short: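 Double-stable HepG2 cells (hCAR, CYP2B6-2.2kb) seeded 4 h before compound addition. Exposure 24 h with 0.75 uM PK11195 final. Luciferase detected by ONE-Glo.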

[10] = qHTS assay to identify small molecule antagonists of the estrogen related receptor signaling pathway with the pleiotropic PPARgamma coactivator (PGC) from Tox21 10K library (AID 1224841; call rule not given here; also: actives are mostly falling curves and most rising ones were filed inactive; nearly all actives have a fitted effect of over 50% in size; also: potency is read from the fitted curve at half-maximal effect)
In short: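 PGC/ERR cell line, 2,000 cells/well; 6 h pre-incubation 37 C/5% CO2; compounds (DMSO) pinned in; 18 h, 37 C; One-Glo, 30 min RT; luminescence.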

[11] = qHTS assay to identify small molecule agonists of the estrogen related receptor signaling pathway with the pleiotropic PPARgamma coactivator (PGC) from Tox21 10K library (AID 1224842); also: nearly all actives have a fitted effect of over 15% in size; also: potency is read from the fitted curve at half-maximal effect
In short: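 PGC/ERR reporter cell line, 2,000 cells per well, incubated 6 h at 37 C before 23 nL compound in DMSO was added. After 18 h at 37 C, One-Glo luminescence read following 30 min at room temperature.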

[12] = molecular target: Thyrotropin receptor (Homo sapiens) (UniProt P16473); assay: qHTS assay to identify small molecule agonists of the thyroid stimulating hormone receptor (TSHR) signaling pathway (AID 1224843; calls by dose curve; also: % is scaled to controls: 0 for no effect and ±100 for the full control effect; nearly all actives have a fitted effect of over 45% in size)
Chain of Thyrotropin receptor (Homo sapiens) (P16473 whole entry, looked up): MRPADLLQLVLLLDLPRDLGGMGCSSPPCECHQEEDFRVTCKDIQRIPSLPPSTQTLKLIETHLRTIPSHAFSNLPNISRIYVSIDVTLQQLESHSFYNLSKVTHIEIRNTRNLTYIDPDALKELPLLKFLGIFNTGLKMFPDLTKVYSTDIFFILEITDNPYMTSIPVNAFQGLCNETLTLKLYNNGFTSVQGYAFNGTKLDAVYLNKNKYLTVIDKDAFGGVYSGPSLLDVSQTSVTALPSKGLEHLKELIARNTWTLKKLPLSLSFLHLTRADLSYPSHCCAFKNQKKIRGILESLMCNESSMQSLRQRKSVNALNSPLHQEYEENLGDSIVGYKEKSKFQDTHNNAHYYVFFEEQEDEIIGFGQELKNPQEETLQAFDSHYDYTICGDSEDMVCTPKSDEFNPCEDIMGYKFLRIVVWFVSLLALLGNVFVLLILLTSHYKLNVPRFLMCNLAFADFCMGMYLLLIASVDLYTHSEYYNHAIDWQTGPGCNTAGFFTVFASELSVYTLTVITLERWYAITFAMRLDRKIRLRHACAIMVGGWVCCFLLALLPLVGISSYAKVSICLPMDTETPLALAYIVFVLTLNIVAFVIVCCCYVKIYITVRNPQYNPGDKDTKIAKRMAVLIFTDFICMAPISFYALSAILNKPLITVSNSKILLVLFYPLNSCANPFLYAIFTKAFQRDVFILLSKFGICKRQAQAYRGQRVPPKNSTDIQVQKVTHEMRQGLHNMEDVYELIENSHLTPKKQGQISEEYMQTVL
In short: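 Steps: seed 800 TSHR-HEK293 cells per well; add test compound and hold 30 min at ambient temperature; dispense cAMP-d2 then anti-cAMP cryptate; incubate 1 h at ambient; measure fluorescence intensity.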

[13] = qHTS assay to identify small molecule antagonists of the retinoic acid receptor (RAR) signaling pathway (AID 1159552; also: nearly all actives have a fitted effect of over 50% in size; also: potency is read from the fitted curve at half-maximal effect)
In short: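 C3RL4 RARE-luc cells, overnight plating; retinol 1 uM final added right after compound; 6 hr 37 C; luciferase read at 30 min RT.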

[14] = qHTS assay to identify small molecule agonists of the retinoic acid receptor (RAR) signaling pathway (AID 1159553); also: potency is read from the fitted curve at half-maximal effect
In short: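 Luminescence from a RARE-driven luciferase reporter in C3RL4 cells served as the read-out, measured after 30 min with detection reagent at room temperature. Compounds in DMSO were applied for 6 hr at 37 C following overnight seeding.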

Measured: Potency

[Cd+2].[Cl-].[Cl-]
inactive: [2]
active: [1] 17.5 µM and 24.5 µM | [3] 24.5 µM and 6.11 µM | [4] 5.49 µM and 9.69 µM | [5] 4.36 µM and 9.69 µM | [6] 4.9 µM and 2.73 µM

CC(=O)[O-].CC(=O)[O-].[Hg+2]
active: [1] 2.75 µM | [2] 4.33 µM | [4] 7.7 µM | [5] 4.86 µM | [6] 2.73 µM

C[C@H]1O[C@@H](O[C@H]2[C@@H](O)C[C@H](O[C@H]3[C@@H](O)C[C@H](O[C@H]4CC[C@@]5(C)[C@H](CC[C@@H]6[C@@H]5CC[C@]5(C)[C@@H](C7=CC(=O)OC7)CC[C@]65O)C4)O[C@@H]3C)O[C@@H]2C)C[C@H](O)[C@@H]1O
inactive: [2] | [7] | [9] | [11] | [12]
active: [1] 0.0621 µM | [3] 43.5 nM and 75 nM | [4] 0.0975 µM | [8] 77.4 nM and 422 nM | [10] 97.5 nM and 168 nM

N#CCCO
inactive: [1] | [2] | [3] | [4] | [5] | [6]

Cc1cc(C)c(C2=C(OC(=O)CC(C)(C)C)C3(CCCC3)OC2=O)c(C)c1
inactive: [1] | [2] | [3] | [4] | [5] | [8] | [9] | [6] | [10] | [11]

O=[N+]([O-])c1cc(C(F)(F)F)c(Cl)c([N+](=O)[O-])c1Cl
inactive: [11]
active: [1] 17.4 µM | [2] 48.6 µM | [3] 54.5 µM | [7] 79.6 µM | [4] 43.3 µM | [5] 27.3 µM | [6] 48.6 µM

C[As+](C)(C)CC(=O)[O-]
inactive: [1] | [2] | [7] | [4] | [5] | [8] | [6] | [11] | [12]

CCCCCCCCCCCCCCCC[n+]1ccccc1
inactive: [7]
active: [1] 17.1 µM [middle of 4 runs] | [2] 63.9 µM and 54.5 µM and 53.7 µM | [3] 32 µM [middle of 4 runs] | [5] 32 µM and 15.4 µM and 19.1 µM | [6] 53.7 µM [middle of 4 runs]

CC(=O)c1ccc(-c2ccccc2)cc1
active: [7] 31.7 µM | [9] 48.6 µM
inactive: [1] | [3] | [4] | [5] | [8] | [6] | [12]

CCS(=O)(=O)c1cccnc1S(=O)(=O)NC(=O)Nc1nc(OC)cc(OC)n1
inactive: [1] | [3] | [7] | [4] | [5] | [8] | [6] | [11] | [12]
active: [9] 54.5 µM

O=C(CBr)c1ccc(O)cc1
active: [13] 54.5 µM
inactive: [1] | [4] | [5] | [10] | [11]

Cc1cc(N=Nc2ccccc2C)ccc1N
inactive: [13] | [8] | [10]
active: [1] 54.9 µM and 43.6 µM | [14] 864 nM and 1.22 µM | [3] 27.3 µM | [7] 5.64 µM and 6.33 µM | [4] 17.2 µM and 1.09 µM | [5] 3.06 µM | [9] 30.6 µM and 48.6 µM | [6] 38.6 µM and 27.3 µM | [11] 4.33 µM and 2.43 µM
